Assay [1] can be described thus: NCI Yeast Anticancer Drug Screen. Data for the rad50 strain (AID 155).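 Also: 0% = growth of vehicle-only cultures of the same strain.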 As to conditions: S. cerevisiae rad50 strain growth inhibition; at 50.0 µM; active compounds read high. Put shortly:
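Compounds were tested on a yeast strain with an engineered DNA damage repair alteration; the reported value is growth inhibition normalised to vehicle treatment.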

A short description of assay [2]: NCI Yeast Anticancer Drug Screen. Data for the mec2-1 strain (AID 157). As to conditions: S. cerevisiae mec2-1 strain, at 50.0 µM, active compounds read high. The procedure, abridged:
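Growth inhibition is read against vehicle-treated controls after compound exposure of the mec2-1 yeast strain, which is defective in DNA damage repair or cell cycle control.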

Assay [3] can be described thus: NCI Yeast Anticancer Drug Screen. Data for the sgs1 mgt1 strain (AID 161).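 Also: 0% = growth of cultures given vehicle only.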 As to conditions: S. cerevisiae sgs1 mgt1 strain, at 50.0 µM, active compounds read high. The procedure, abridged:
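Yeast cells carrying a defined DNA-repair defect were exposed to test compounds. Growth inhibition was measured relative to vehicle-treated controls.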

Assay [4] in a line: NCI Yeast Anticancer Drug Screen. Data for the cln2 rad14 strain (AID 165).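 Also: 0% = growth equal to vehicle treated cultures.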 To be noted: S. cerevisiae cln2 rad14 strain, at 50.0 µM, active compounds read high. Put shortly: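 Growth inhibition, relative to vehicle-treated controls, is the read-out. The test organism is a yeast strain with defined genetic alterations, cln2 rad14.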
Assay [5] in a line: NCI Yeast Anticancer Drug Screen. Data for the bub3 strain (AID 167). As to conditions: S. cerevisiae bub3 mutant strain, at 50.0 µM, active compounds read high. Put shortly:
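Growth of a checkpoint-deficient yeast mutant is measured after compound exposure. Values represent inhibition relative to vehicle.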

Assay [6] can be described thus: NCI Yeast Anticancer Drug Screen. Data for the mlh1 rad18 strain (AID 175). As to conditions: S. cerevisiae mlh1 rad18 strain growth inhibition; at 50.0 µM; active compounds read high. Put shortly: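 Cells of a genetically altered yeast strain, deficient in DNA damage repair, were treated with compound. Their growth was then compared with that of vehicle-treated cultures to give inhibition.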

The structures appear in SMILES notation. The panel holds about 79,000 compounds, 15% with a hit somewhere; the sample as a whole holds those more often. A number with no mark means an inactive call. Calls of active or inactive are those of the source. Rule as the data show it: active = growth inhibition above about 70%; inactive = the rest.

Regarding `Cc1cccc(NC(=O)Oc2ccc(Cl)cc2C(=O)c2ccccc2)c1`, the growth inhibition in assay [1] is 30.4%; in assay [2] it was 10.7%; in assay [3] it was 35.4%; in assay [4] it was 29.9%; in assay [5], 34.4%; in assay [6], 26.2%.

Take `CC(C)CC(Nc1ccc2ccccc2c1)C(N)=O` (configuration not stated): the growth inhibition in assay [1] is -6.9%; in assay [2], -44.4%; in assay [3], 10.2%; in assay [4], 8.65%; in assay [5] it was 10.8%; in assay [6] it was -3.4%.

Regarding `Cc1ncc([N+](=O)[O-])n1CCNCCCCn1ccnc1[N+](=O)[O-]`, the growth inhibition was -28.4% in assay [1]; -21.6% in assay [2]; -6.15% in assay [3]; -23.7% in assay [4]; -52.3% in assay [5]; -17.9% in assay [6].

With `N[C@@H]1c2c(csc2Br)C(=O)[C@@H]1O`, the growth inhibition in assay [1] was -5.25%; in assay [2], -6.55%; in assay [3], 13.3%; in assay [4], -6.8%; in assay [5] it was 0.8%; in assay [6], -14.6%.

Regarding `CCOC(=O)c1oc2c(OC)ccc3c2c1CCC3`, the growth inhibition is 7.7% in assay [1]; 4% in assay [2]; 1.8% in assay [3]; -9.4% in assay [4]; -6.25% in assay [5]; 30.8% in assay [6].

In the case of `COc1nc(NC2OC(CO)C(O)C(O)C2O)c(/C=N/O)c(=O)n1C` (configuration not stated), the growth inhibition in assay [1] is 4.55%; in assay [2] it was 2.25%; in assay [3] it was -6.35%; in assay [4], 6.8%; in assay [5] it was 7.85%; in assay [6], 4.45%.

For `CC(=O)SC1CC(=O)OC1=O` (configuration not stated), the growth inhibition in assay [1] was -3.1%; in assay [2], -15.3%; in assay [3], 7.1%; in assay [4], 7.8%; in assay [5], 0.2%; in assay [6], 7.85%.

As for `O=C(NC(=O)c1ccccc1Cl)Nc1ccc(C(O)(C(F)(F)F)C(F)(F)F)cc1`, the growth inhibition in assay [1] was 53.8%; in assay [2] it was 53.5%; in assay [3] it was 58.4%; in assay [4], 68.7%; in assay [5] it was 34.3%; in assay [6], 61.5%.

As to `C=CCSc1ncnc2c1c(C#N)cn2C1OC(CO)C(O)C1O` (configuration not stated), the growth inhibition is 22% in assay [1]; -21.2% in assay [2]; -16.9% in assay [3]; 17.5% in assay [4]; 7.25% in assay [5]; 28.4% in assay [6].

On to `N#CC(c1ccccc1)N(C(N)=O)c1ccccc1` (configuration not stated), for which the growth inhibition in assay [1] is -3.15%; in assay [2], 8.5%; in assay [3], 8.05%; in assay [4], -2.85%; in assay [5], 6.4%; in assay [6] it was 4.2%.

For `Cc1ccc(C(c2ccc(C)c(C)c2)C(O)C(O)C(O)C(O)CO)cc1C` (configuration not stated), the growth inhibition in assay [1] is -4.8%; in assay [2] it was -2.6%; in assay [3] it was -2.9%; in assay [4], 1.6%; in assay [5], -6.05%; in assay [6], -18.4%.

Regarding `CC(=O)C1=C(C)Cn2c(=O)c3ccccc3c(=O)n2C1`, the growth inhibition is -4.7% in assay [1]; -18.5% in assay [2]; -10.7% in assay [3]; 10% in assay [4]; -15.7% in assay [5]; -0.05% in assay [6].

On to `Cc1ccc(Oc2ccc(C(=O)c3cccc(C(=O)c4ccc(Oc5ccc(C)cc5)cc4)n3)cc2)cc1`, for which the growth inhibition in assay [1] was -18.6%; in assay [2], 2.05%; in assay [3], -38.2%; in assay [4], -28.2%; in assay [5] it was -15.3%; in assay [6] it was -24.9%.

`C/C(=C\CNc1ncnc2c1ncn2CCC(=O)OC(C)(C)C)CO`: the growth inhibition in assay [1] was -12.3%; in assay [2], -8.7%; in assay [3], -49.1%; in assay [4] it was 13.1%; in assay [5] it was 5.6%; in assay [6] it was -17.6%.

Turning to `O=C(O)CN1C(=O)/C(=C\c2ccc3ccccc3n2)SC1=S`, the growth inhibition in assay [1] is 1.9%; in assay [2], 18.9%; in assay [3] it was 2.85%; in assay [4], -14.1%; in assay [5], 0.4%; in assay [6], 20.6%.

As to `CCCCCCC(=O)c1ccco1`, the growth inhibition in assay [1] is 2.4%; in assay [2], -18.6%; in assay [3], -1.05%; in assay [4] it was 14.9%; in assay [5] it was -1.75%; in assay [6], -11.8%.

As to `N#Cc1cc(C#N)c(N)nc1N`, the growth inhibition is 14.1% in assay [1]; 6.35% in assay [2]; 1.8% in assay [3]; 13.4% in assay [4]; -1.25% in assay [5]; -5.7% in assay [6].

Consider `CC(C)CC(NC(=O)CN)C(=O)O` (configuration not stated), for which the growth inhibition in assay [1] is -1.85%; in assay [2] it was 2.4%; in assay [3] it was -1.1%; in assay [4] it was -7.2%; in assay [5] it was -6%; in assay [6], -0.85%.

For `CCCCc1c[nH]c(=O)[nH]c1=O`, the growth inhibition in assay [1] is 4.55%; in assay [2], 5.05%; in assay [3], -8.4%; in assay [4], -34.6%; in assay [5], -12.6%; in assay [6], 5.7%.

`CCCCCCC(O)CCCCCCCCCCC(=O)O` (configuration not stated): the growth inhibition in assay [1] is -14.3%; in assay [2] it was 0.1%; in assay [3] it was 16.4%; in assay [4], -25.4%; in assay [5] it was -6.8%; in assay [6], 19.7%.

Regarding `CN(C)c1ccccc1CN1CCCN(Cc2ccccc2N(C)C)C1c1ccncc1`, the growth inhibition is -16.3% in assay [1]; -10.1% in assay [2]; -12.3% in assay [3]; -0.25% in assay [4]; -16.2% in assay [5]; -1.55% in assay [6].

`NCC(=O)c1c[nH]c(=O)[nH]c1=O`: the growth inhibition is -8.85% in assay [1]; -5.05% in assay [2]; -12.2% in assay [3]; -42.5% in assay [4]; -10.3% in assay [5]; 4.4% in assay [6].

`CC1C(O)CC23COC(=O)C2=CCCC3C1(C)CCC1=CC(=O)OC1` (configuration not stated): the growth inhibition is -8.6% in assay [1]; -38.9% in assay [2]; -26.2% in assay [3]; -7% in assay [4]; -42% in assay [5]; -20.9% in assay [6].

As for `CC(=O)N1CCc2[nH]c3ccccc3c2CC1`, the growth inhibition in assay [1] is 10.9%; in assay [2], -7.05%; in assay [3] it was -4.55%; in assay [4], 21.8%; in assay [5] it was -3.1%; in assay [6], 16.2%.

Turning to `CCCCCCCCC(=O)N1SC(NC(=O)OC)=Nc2ccccc21`, the growth inhibition in assay [1] is 98.2% (active); in assay [2], 98.2% (active); in assay [3], 98% (active); in assay [4], 90.2% (active); in assay [5], 97% (active); in assay [6], 98.1% (active).

As for `N/C(=N\N=C\c1ccccn1)NO`, the growth inhibition in assay [1] is 1.05%; in assay [2], -12.6%; in assay [3], -5.35%; in assay [4], -6.95%; in assay [5] it was -6.15%; in assay [6], 0.7%.

With `CSCCC(N)C(=O)NCCS(=O)(=O)O` (configuration not stated), the growth inhibition in assay [1] was -22.4%; in assay [2], 1%; in assay [3], 14.8%; in assay [4], -8%; in assay [5], 17.1%; in assay [6], 8.25%.

Turning to `CN1CC(=O)N(C(=O)c2ccccc2)C1=N`, the growth inhibition is -6.6% in assay [1]; -17.2% in assay [2]; -6.4% in assay [3]; -17.9% in assay [4]; -2.15% in assay [5]; 9.55% in assay [6].

For the compound `NC(=O)N/N=C(/CC1C(=O)Oc2ccccc21)c1ccccc1O` (configuration not stated), the growth inhibition in assay [1] was -8.35%; in assay [2], -4.7%; in assay [3], -9.7%; in assay [4] it was -14.3%; in assay [5], -24.9%; in assay [6], 14%.

In the case of `CCCS(=O)(=O)N/N=C(\C)c1cccs1`, the growth inhibition is 3.65% in assay [1]; -8.1% in assay [2]; 3.25% in assay [3]; -35.5% in assay [4]; 1.35% in assay [5]; -4.2% in assay [6].

On to `c1ccc(-c2c3ccccc3cc3c2ccc2ccccc23)cc1`, for which the growth inhibition was -13.4% in assay [1]; -12.2% in assay [2]; -3.95% in assay [3]; 9.25% in assay [4]; 19.5% in assay [5]; 0.55% in assay [6].

As to `C[N+]1(C)N=C([O-])N(c2ccccc2F)C1=O`, the growth inhibition is 7.15% in assay [1]; -7.35% in assay [2]; 2.7% in assay [3]; -17.1% in assay [4]; -2.15% in assay [5]; -0.7% in assay [6].

`COc1ccc(C2=NNC(=O)OC2c2ccccc2)cc1` (configuration not stated): the growth inhibition in assay [1] is 29.1%; in assay [2] it was 16.9%; in assay [3], 28.2%; in assay [4] it was -29.6%; in assay [5], 26.3%; in assay [6] it was 28.9%.

In the case of `Cc1cc(C23OC4COC(C)(C)OC4C2OC(C)(C)O3)nc2ccccc12` (configuration not stated), the growth inhibition in assay [1] was -1.35%; in assay [2], 13.6%; in assay [3] it was 18.6%; in assay [4] it was -22.1%; in assay [5] it was 13.1%; in assay [6], 23.6%.

Consider `COc1ccc([N+](=O)[O-])cc1NC(=O)c1ccc(Cl)cc1`, for which the growth inhibition is 12% in assay [1]; 29.7% in assay [2]; 35.6% in assay [3]; 16.9% in assay [4]; 28% in assay [5]; 34.8% in assay [6].

Take `Brc1ccc(-c2[nH]c3ccccc3c2N=Nc2ccccc2)cc1`: the growth inhibition is 0.85% in assay [1]; -9.6% in assay [2]; 6.45% in assay [3]; -7% in assay [4]; -11.1% in assay [5]; -56.7% in assay [6].

Take `O=C(NO)c1c(F)c(F)c(C(=O)NO)c(F)c1F`: the growth inhibition in assay [1] is -2.5%; in assay [2], 7.05%; in assay [3], 4%; in assay [4], 11%; in assay [5], 9.65%; in assay [6], 2.1%.

The values are drawn from PubChem BioAssay (NCI).
